# Source: PubChem BioAssay (several laboratories)
# Sampled rows, rich in hits. Any-hit rate of the full collection: about 5.1%.
# MPTP inh – permeability transition pore inhibition; isolated mouse mitochondria, Ca2+ swelling absorbance, 30 min; inhibition, % at 10 µM; 360,000 compounds, 1.4% hits; AID 602449;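 active = inhibition of 50% or more, scaled per plate between neutral and stimulator controls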;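 note: 0% = DMSO wells given calcium and 100% = 1 mM EGTA wells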
# CRFR2-BP ag – CRF-BP/CRF-R2 complex agonism | 350,000 compounds, 0.46% hits | activation, % at 13.2 µM | HEK293 CRF-R2/CRF-BP, calcium dye fluorescence (FLIPR); percent of saturating CRF peptide response;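 active = activation of at least 50%, plus an integration ratio under a set limit after plate pattern correction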;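 note: plate controls were neutral control wells without compound for no effect and CRF at EC100 for full effect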
# ANO1 block – blocks the mouse calcium-activated chloride channel TMEM16A | Q8BHY3 | HEK293 TMEM16A/YFP iodide influx fluorescence, ionomycin | normalized B-score (activity score, 25-100; higher = stronger inhibition) at 10 µM | 310,000 compounds, 1.2% hits | AID 588511;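 active = ratio plate-corrected score three or more library SD toward inhibition, starting fluorescence score within five deviations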;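 note: score derived from kinetic fluorescence span divided by baseline fluorescence per well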
# Target sequence (Q8BHY3 whole entry, looked up): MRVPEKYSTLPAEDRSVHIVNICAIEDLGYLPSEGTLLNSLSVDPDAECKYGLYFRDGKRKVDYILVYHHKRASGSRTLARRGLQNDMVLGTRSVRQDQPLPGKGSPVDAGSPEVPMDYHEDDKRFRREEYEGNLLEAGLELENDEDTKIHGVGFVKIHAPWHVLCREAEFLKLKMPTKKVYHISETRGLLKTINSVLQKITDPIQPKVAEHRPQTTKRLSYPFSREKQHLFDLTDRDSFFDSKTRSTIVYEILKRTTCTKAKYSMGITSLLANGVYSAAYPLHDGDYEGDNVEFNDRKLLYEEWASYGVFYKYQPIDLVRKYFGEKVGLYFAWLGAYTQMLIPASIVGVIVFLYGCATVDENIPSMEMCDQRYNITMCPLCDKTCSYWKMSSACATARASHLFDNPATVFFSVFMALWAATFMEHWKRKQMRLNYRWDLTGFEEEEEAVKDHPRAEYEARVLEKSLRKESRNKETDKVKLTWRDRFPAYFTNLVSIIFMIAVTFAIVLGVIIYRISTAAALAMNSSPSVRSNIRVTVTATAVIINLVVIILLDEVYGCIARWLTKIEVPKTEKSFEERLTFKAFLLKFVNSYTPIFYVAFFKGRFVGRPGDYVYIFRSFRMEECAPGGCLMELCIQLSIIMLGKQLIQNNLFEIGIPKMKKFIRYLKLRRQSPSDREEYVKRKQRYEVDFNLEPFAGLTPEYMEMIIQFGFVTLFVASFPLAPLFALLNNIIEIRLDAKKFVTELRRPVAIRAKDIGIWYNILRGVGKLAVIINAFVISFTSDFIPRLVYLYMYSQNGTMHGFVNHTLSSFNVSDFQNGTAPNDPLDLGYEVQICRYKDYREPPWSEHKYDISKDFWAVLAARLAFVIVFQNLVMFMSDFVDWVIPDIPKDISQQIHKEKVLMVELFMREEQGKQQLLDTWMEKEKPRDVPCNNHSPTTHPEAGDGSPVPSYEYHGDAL
# ANO1 activ – mouse TMEM16A channel activation, primary screen; AID 623877; Q8BHY3; B-score at 10 µM; HEK293 TMEM16A/YFP-H148Q/I152L, iodide quench fluorescence; stronger effect = lower value; 340,000 compounds, 0.3% hits;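 active = fluorescence-ratio B-score plate-corrected deviation score at least 3 library SD below zero, with starting fluorescence score within 5 deviations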;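 note: channel opened by trigger with iodide after compound preincubation; score built on the fluorescence ratio of max minus min over baseline; more negative score means more quench and so TMEM16A activation or potentiation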
# GRIN3A LBD mod – NR3A (human) ligand-binding domain modulation | NR3A LBD differential scanning fluorimetry, Tm shift; 0% = protein alone, 100% = glycine-bound protein | Tm shift relative to glycine control, % at 25 µM | 340,000 compounds, 2.5% hits;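 active = melting temperature shift of at least 10% of the positive control shift, at one fixed dose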
# CRFR2-BP antag – antagonists of CRF-binding protein/CRF-R2 receptor complex; AID 588475; HEK293 CRF-R2/CRF-BP, CRF-induced calcium fluorescence; inhibition, % at 11.8 µM; 350,000 compounds, 0.59% hits;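 active = inhibition of the ligand-induced calcium signal above about 50% at the single tested concentration, limit read from the data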
# Starred values were filed as active, the others as inactive; i = inactive; . = no result shown.
SMILES,MPTP inh,CRFR2-BP ag,ANO1 block,ANO1 activ,GRIN3A LBD mod,CRFR2-BP antag
N/C(Cc1ccc([N+](=O)[O-])cc1)=N\OC(=O)c1ccc(Br)cc1,1,-2,i,i,-25,62*
Cc1onc(-c2ccccc2)c1C(=O)NNC(=S)NC(=O)c1ccc2c(c1)OCO2,4,86*,i,i,-4,-22
C[C@H](CO)N1C[C@H](C)[C@@H](CN(C)Cc2ccc3c(c2)OCCN3C)OCc2cnnn2CCCC1=O,0,0,.,.,.,-1
O=C(O)c1cc(NN=Nc2cccc(S(=O)(=O)O)c2)cc([N+](=O)[O-])c1,-2,-4,i,i,10*,6
O=C(Nc1ccc2nc(-c3ccc(Br)o3)[nH]c2c1)c1ccco1,-2,-7,i,i,10*,13
Cc1c(C(=O)Nc2nc3ccccc3[nH]2)oc2ccccc12,30,-7,i,i,-6,4
Cc1ccc(S(=O)(=O)N2CCCCC2CCNC(=O)C(=O)Nc2ccccc2F)cc1 (stereo unspecified),1,0,i,i,1,1
CCCN1CCC(=O)N([C@H](CN=[N+]=[N-])Cc2ccccc2)CC1,0,5,i,i,-1,14
COc1cc(O)c(CC=C(C)C)c(O)c1C(=O)CCc1ccc(O)cc1,9,0,i,i,19*,-30
O=C(N/C=C/c1ccccc1)Nc1ccc(Cl)cc1,-2,-4,i,i,11*,21
Cc1cc(Nc2nc3ccccc3[nH]c2=O)n(-c2ccccc2)n1,2,2,i,i,-2,4
O=C(NC1CCCCC1)C(c1ccc2ncccc2c1)N(Cc1cccs1)C(=O)c1cccs1 (stereo unspecified),0,1,i,i,14*,-16
COc1ccc2c(/C=N/NS(=O)(=O)c3ccc(C)cc3)c[nH]c2c1,3,-1,i,i,33*,-2
CCOC(=O)C1CCN(Cc2cc(Cl)c3ccccc3c2O)CC1,0,5,i,i,1,-4
COCCNC(=O)C1CCCN(C(=O)c2ccnc(Cl)c2)CC1 (stereo unspecified),0,.,.,.,.,.
O=C(CN1c2cccc3cccc(c23)S1(=O)=O)N1CCCCC1,-1,-2,.,i,3,5
O=C(Nc1cccc(Cl)c1)C1CCN(C(=O)c2cccs2)CC1,0,0,i,i,-1,-5
CCn1c(SCC(=O)Nc2ccc(Br)cn2)nnc1C1CC1,-1,-1,i,i,-1,14
C=CCN(C(=O)C1=NN(C2CCS(=O)(=O)C2)C(=O)CC1)c1nc(-c2ccc([N+](=O)[O-])cc2)cs1 (stereo unspecified),-3,17,i,-4.7*,-1,-8
CC(C)CC1C(=O)N(Cc2cn(CCC3OCCO3)nn2)CCS(=O)(=O)N1Cc1ccc(-c2ccc(F)nc2)cc1 (stereo unspecified),-1,2,.,.,.,2
COc1cc2oc(=O)cc(CN3CCN(c4ccccc4F)CC3)c2cc1Cl,-1,.,.,.,.,.
CS(=O)c1ccc(-n2c(=O)n(Cc3ccccc3)c(=O)c3[nH]cnc32)cc1 (stereo unspecified),-1,0,i,i,-1,-5
N#CCC(=O)Nc1ccc(C(=O)OCc2ccccc2Oc2ccccc2)cc1,2,2,i,i,17*,1
COc1ccc(C(=O)COC(=O)Cc2n[nH]c(=O)c3ccccc23)c(OC)c1,0,-1,i,i,-1,-6
COc1ccc(N(CC(=O)NCCc2ccc(OC)c(OC)c2)S(=O)(=O)c2c(C)noc2C)cc1,1,-1,i,i,2,108*
SMILES,MPTP inh,CRFR2-BP ag,ANO1 block,ANO1 activ,GRIN3A LBD mod,CRFR2-BP antag
CCN1CCc2c(sc(NC(=O)c3ccc(S(=O)(=O)N4CCOCC4)cc3)c2C(N)=O)C1,0,2,i,i,-3,4
Cc1ccc(CNS(=O)(=O)c2ccc3c(c2)NC(=O)CS3)cc1,1,-1,i,i,0,9
O=C(Nc1ccccc1Sc1ccccc1)c1ccc(F)cc1,1,2,i,i,19*,-5
COc1ccccc1CCC(=O)Nc1ccc2c(c1)c(=O)n(C)n2Cc1cccc(C(F)(F)F)c1,2,.,.,.,.,.
COc1ccc(-c2nc3ccccc3s2)cc1,2,-1,.,i,40*,5
Cc1nc2ccccc2c2oc(C(=O)NCC3COc4ccccc4O3)cc12 (stereo unspecified),12,-3,25*,i,-11,7
O=C1CC2CCCC(C1)S2=O (stereo unspecified),1,0,.,.,.,3
C/C(CC(=O)Nc1ccccc1C#N)=N\NC(=O)c1ccncc1,-1,1,i,i,-1,1
Cc1ccc(NC(=O)CCNS(=O)(=O)c2cc(Br)cnc2N)cc1Cl,3,-5,i,i,30*,-48
N[C@@H](Cc1ccccc1)C(=O)N1CCC(C(=O)N[C@@H](CCC(=O)O)C(=O)O)CC1,1,4,i,i,-9,-2
CCN(C(=O)COC(=O)Cc1c[nH]c2ccccc12)c1c(N)n(Cc2ccccc2)c(=O)[nH]c1=O,-1,0,i,i,-2,12
C=CCn1c(N)c(C(=O)Nc2ccc(C)c(C)c2)c2nc3ccccc3nc21,3,1,i,i,24*,0
CN1CCC(N2CCN(C3CN(Cc4cn(Cc5cccc(C(F)(F)F)c5)nn4)S(=O)(=O)C3)CC2)CC1 (stereo unspecified),0,.,.,.,.,.
O=C(O)c1cc2c(ncc3c(=O)n(-c4ccccc4)[nH]c32)s1,-3,.,.,.,.,.
O=C(CSC1=NS(=O)(=O)c2cc(F)ccc2N1)NCCc1ccccc1,2,4,i,i,-1,3
COc1ccc(/C=N/NC(=O)CN(Cc2ccccc2)S(=O)(=O)c2ccc3c(c2)OCCO3)cc1,6,1,i,i,-12,18
Cn1cc(/C=C2\SC(=S)N(NC(=O)c3ccccc3)C2=O)c2ccccc21,2,72*,i,i,-1,-112
Brc1ccc(C2=CC(c3cccs3)n3ncnc3N2)cc1 (stereo unspecified),24,318*,i,i,-3,-197
COc1ccccc1C/C(N)=N/OC(=O)COc1cccc(C)c1,-1,-1,i,i,13*,23
Cn1c(CN2CCCC2)nc2cc(NC(=O)c3ccc(Cl)cc3)ccc21,0,1,i,i,-1,15
CCc1ccc(NC(=O)Cn2nc(C(=O)O)c3ccccc3c2=O)cc1,1,3,i,i,3,58*
COc1ccc(/C=C/c2nc3ccccc3n2Cc2ccccc2OC)cc1,17,0,i,i,0,2
Cc1ccc(NC(=O)c2cc(-c3ccco3)on2)cc1C,0,-3,i,i,1,8
COc1cccc(-c2cc(C(=O)Nc3c(C)nn(Cc4ccccc4C)c3C)no2)c1,0,-2,i,i,11*,-4
